{"source": "PubChem BioAssay (Tox21)", "note": "Inconclusive results are not listed. Active and inactive are the calls of the source. Calls come from the whole dose curve; as a rule, active = well fitted cell-killing curve with a large enough effect in the repeat runs; inconclusive = weak or mixed curves, or effect the other way; inactive = no such curve, though single readings can be large or run the other way. % is set by controls: 0 for no effect and ±100 for the full control effect."}
{"assay": "qHTS assay to identify small molecule antagonists of the peroxisome proliferator-activated receptor gamma (PPARg) signaling pathway - cell viability counter screen (AID 743194); note: nearly all actives have a fitted effect of over 55% in size", "settings": "PPARg-bla HEK293H viability, CellTiter-Glo luminescence, 17 h, co-treated with 50 nM rosiglitazone; series mostly up to 62.6 µM; activity change, negative = cytotoxicity: at the top concentration", "from_the_text": "U.S. Tox21 Program National Center for Advancing Translational Sciences [NCATS] NIH Chemical Genomics Center [NCGC] U.S. Environmental Protection Agency [EPA] National Institutes of Environmental Health Sciences [NIEHS] National Toxicology Program [NTP] U.S. Food and Drug Administration [FDA] Tox21 Assay Overview: The peroxisome proliferator-activated receptors (PPARs) are lipid-activated transcription factors of the nuclear receptor superfamily with three distinct subtypes namely PPAR alpha, PPAR delta (also called PPAR beta) and PPAR gamma (PPARg). All these subtypes heterodimerize with Retinoid X receptor (RXR) and these heterodimers regulate transcription of various genes. PPAR-gamma receptor (glitazone receptor) is involved in the regulation of glucose and lipid metabolism. To identify the compounds that activate PPAR-gamma signaling, GeneBLAzer PPAR gamma UAS-bla HEK293H cell line (Invitrogen, Carlsbad, CA, USA) containing a beta-lactamase reporter gene under the control of an Upstream Activator Sequence (UAS) was used to screen the Tox21 compound library. The cytotoxicity of the Tox21 compound library against the PPARg-bla cell line was tested in parallel by measuring the cell viability using CellTiter-Glo assay in the same wells.\nTox21 Assay Protocol Summary: PPARg-bla cells were dispensed at 3000 cells/5uL/well in 1536-well black wall/clear bottom plates using a Multidrop Combi (Thermo Fisher Scientific, Waltham, MA) dispenser. After the assay plates were incubated at 37 C and 5% CO2 for 5 h, 23 nL of compounds dissolved in DMSO, positive controls or DMSO only was transferred to the assay plate by a Pintool station (Kalypsys, San Diego, CA), followed by addition of 1ul Rosiglitazone (50 nM, final concentration in the wells). The assay plates were incubated at 37 C for 17 h, and then 1 uL of LiveBLAzerTM B/G FRET substrate was added using a Bioraptr Flying Reagent Dispenser (FRD) workstation (Beckman Coulter, Indianapolis, IN, USA). The assay plates were incubated at room temperature for 1 h and fluorescence intensity was measured by an Envision plate reader (PerkinElmer, Shelton, CT). For cell viability readout that measures cytotoxicity, 4 ul/well of CellTiter-Glo reagent was added into the assay plates using a Flying Reagent Dispenser. After 30 min incubation at room temperature, the luminescence intensity in the plates was measured using a ViewLux plate reader (PerkinElmer)."}
{"smiles": "CCC(=O)/C=C/c1ccc(OC)cc1", "activity change, negative = cytotoxicity": "4.61% (inactive)"}
{"smiles": "CCCC(C)C(=O)O", "note": "(stereo not given)", "activity change, negative = cytotoxicity": "-0.615% (inactive)"}
{"smiles": "COC(=O)c1ccc(C(=O)OC)c(C(=O)OC)c1", "activity change, negative = cytotoxicity": "5.65% (inactive)"}
{"smiles": "Cc1ccc(Nc2ccc(O)c3c2C(=O)c2ccccc2C3=O)cc1", "activity change, negative = cytotoxicity": "19.4% (inactive)"}
{"smiles": "CCCCCCC(CCCCCCCCCCC(=O)OCC(COC(C)=O)OC(C)=O)OC(C)=O", "note": "(stereo not given)", "activity change, negative = cytotoxicity": "-0.847% (inactive)"}
{"smiles": "CCCCCOC(=O)Nc1nc(=O)n([C@@H]2O[C@H](C)[C@@H](O)[C@H]2O)cc1F", "activity change, negative = cytotoxicity": "3.6% (inactive)"}
{"smiles": "Fc1ccccc1-c1ccccc1", "activity change, negative = cytotoxicity": "1.44% [at 81.1 µM] (inactive)"}
{"smiles": "CN(C)CCOC(c1ccc(Cl)cc1)c1ccccn1", "note": "(stereo not given)", "activity change, negative = cytotoxicity": "-1.33% (inactive)"}
{"smiles": "OCC(CO)(CO)COCC(CO)(CO)CO", "activity change, negative = cytotoxicity": "-8.14% (inactive)"}
{"smiles": "CC(=O)O[C@H](CC(=O)[O-])C[N+](C)(C)C", "activity change, negative = cytotoxicity": "-2.97% (inactive)"}
{"smiles": "CCCCCCOC(=O)CC(CC(=O)OCCCCCC)(OC(=O)CCC)C(=O)OCCCCCC", "activity change, negative = cytotoxicity": "-0.495% (inactive)"}
{"smiles": "CCN1CCCC1CNC(=O)c1cc(S(N)(=O)=O)ccc1OC", "note": "(stereo not given)", "activity change, negative = cytotoxicity": "9.77% (inactive)"}
{"smiles": "CC12CCC(CC1=O)C2(C)C", "note": "(stereo not given)", "activity change, negative = cytotoxicity": "5.33% (inactive)"}
{"smiles": "C(=C(c1ccccc1)c1ccccc1)c1ccccc1", "activity change, negative = cytotoxicity": "2.9% (inactive)"}
{"smiles": "Cc1nc(-c2ccc(OCC(C)C)c(C#N)c2)sc1C(=O)O", "activity change, negative = cytotoxicity": "9.45% (inactive)"}
{"smiles": "CCOC(=O)Cn1c(=O)sc2cccc(Cl)c21", "activity change, negative = cytotoxicity": "5.99% (inactive)"}
{"smiles": "CSc1nc(NC2CC2)nc(NC(C)(C)C)n1", "activity change, negative = cytotoxicity": "-7.48% (inactive)"}
{"smiles": "COC(=O)[C@H]1[C@H]2C[C@@H]3c4[nH]c5cc(OC)ccc5c4CCN3C[C@H]2C[C@@H](OC(=O)COc2ccc(OC)cc2)[C@@H]1OC", "activity change, negative = cytotoxicity": "1.65% (inactive)"}
{"smiles": "OC/C=C/c1ccccc1", "activity change, negative = cytotoxicity": "-4.5% [at 81.1 µM] (inactive)"}
{"smiles": "CSc1ccc(C=O)cc1", "activity change, negative = cytotoxicity": "-7.05% (inactive)"}
{"smiles": "CCN1CCN(c2cc3c(cc2F)c(=O)c(C(=O)O)cn3C2CC2)CC1", "activity change, negative = cytotoxicity": "8.32% (inactive)"}
{"smiles": "CCCCOCC(C)OCC(C)O", "note": "(stereo not given)", "activity change, negative = cytotoxicity": "-5.85% [at 81.1 µM] (inactive)"}
{"smiles": "CC(C)[C@H](N)C(=O)OCCOCn1cnc2c(=O)[nH]c(N)nc21", "activity change, negative = cytotoxicity": "-5.05% (inactive)"}
{"smiles": "CCCCCCCCCCCl", "activity change, negative = cytotoxicity": "-0.48% [at 81.1 µM] (inactive)"}
{"smiles": "CCCCCCCCCCC1CO1", "note": "(stereo not given)", "activity change, negative = cytotoxicity": "-7.48% (inactive)"}
{"smiles": "CCCOc1ccccc1-c1nc2n[nH]nc2c(=O)[nH]1", "activity change, negative = cytotoxicity": "-17% (inactive)"}
{"smiles": "NCCN1CCNC1=O", "activity change, negative = cytotoxicity": "7.37% (inactive)"}
{"smiles": "Nc1nc2c(ncn2CCC(CO)CO)c(=O)[nH]1", "activity change, negative = cytotoxicity": "-1.83% (inactive)"}
{"smiles": "COc1ccc(COC=O)cc1", "activity change, negative = cytotoxicity": "5.06% (inactive)"}
{"smiles": "CN(C)CCn1nnnc1SCC1=C(C(=O)O)N2C(=O)[C@@H](NC(=O)Cc3csc(N)n3)[C@H]2SC1", "activity change, negative = cytotoxicity": "5.53% (inactive)"}
{"smiles": "O=c1[nH]c2ccccc2c(=O)n1CCCl", "activity change, negative = cytotoxicity": "12.6% (inactive)"}
{"smiles": "CC1=CC(=O)CCC1", "activity change, negative = cytotoxicity": "-0.182% (inactive)"}
{"smiles": "CC(C)CCCC(C)NCCC(C)C", "note": "(stereo not given)", "activity change, negative = cytotoxicity": "-20.8% (inactive)"}
{"smiles": "CC/C=C\\CCCCO", "activity change, negative = cytotoxicity": "-7.16% (inactive)"}
{"smiles": "NS(=O)(=O)c1cc(C2(O)NC(=O)c3ccccc32)ccc1Cl", "note": "(stereo not given)", "activity change, negative = cytotoxicity": "7.5% (inactive)"}
{"smiles": "CCc1cc(S(=O)(=O)O)c2cc(C(C)C)cccc1-2", "activity change, negative = cytotoxicity": "4.63% (inactive)"}
{"smiles": "O=[N+]([O-])c1ccc(Oc2ccc([N+](=O)[O-])cc2)cc1", "activity change, negative = cytotoxicity": "2.89% [at 81.1 µM] (inactive)"}
{"smiles": "C[N+](C)(C)CC[N+]1(C)Cc2c(Cl)c(Cl)c(Cl)c(Cl)c2C1", "activity change, negative = cytotoxicity": "7.94% (inactive)"}
{"smiles": "O=C(O)c1cccc(C(=O)O)n1", "activity change, negative = cytotoxicity": "-1.51% (inactive)"}
{"smiles": "O=C(O)CCNC(=O)c1ccc(N=Nc2ccc(O)c(C(=O)O)c2)cc1", "activity change, negative = cytotoxicity": "5.04% (inactive)"}
